Experimental data reported in PubChem BioAssay AID1159580 (chemical genetic matrix, 2015).
Values joined by “and” are separate entries in the source; they are usually repeats but may differ in a detail not shown here. Equal entries are not always repeated. Out of some 5,500 compounds screened, about 2,000 (36%) were called active. Not shown: some 18% with an inconclusive outcome. Rule as the data show it: active = normalized growth mostly below about 0.91 (no sharp cut-off); inconclusive = no clear call, values can overlap the other calls; inactive = mostly above about 0.92. This is one part of the list.

Assay: chemical genetic growth profiling, strain panel (AID 1159580);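 also: tested at 20 µM; growth read once vehicle control cultures reached saturation at 30 °C; 1 = growth at the plate median or of vehicle wells; lower values mean less growth of the strain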
Conditions: S. cerevisiae deletion strains, growth OD

Measured: normalized growth

COc1ccc2c(c1)OCC(Cc1ccc(OC)c(OC(C)=O)c1)C2=O (configuration not stated)
inactive: locus YAL013W, strain DEP1, active compounds read low 0.979 | locus YAL021C, strain ccr4, active compounds read low 0.974 | locus YAL026C, strain drs2, active compounds read low 0.967 | locus YAL030W, strain snc1, active compounds read low 0.973 | locus YBL061C, strain skt5, active compounds read low 0.967 | locus YBR009C, strain hhf1, active compounds read low 0.983 | locus YBR021W, strain FUR4, active compounds read low 0.883 | locus YBR023C, strain chs3, active compounds read low 0.965 | locus YBR171W, strain sec66, active compounds read low 0.962 | locus YBR229C, strain ROT2, active compounds read low 0.996 | locus YBR231C, strain swc5, active compounds read low 0.969 | locus YBR279W, strain paf1, active compounds read low 0.973 | locus YCL011C, strain gbp2, active compounds read low 0.985 | locus YCL016C, strain dcc1, active compounds read low 0.985 | locus YCL029C, strain bik1, active compounds read low 1.01 | locus YCL061C, strain MRC1, active compounds read low 0.976 | locus YCL069W, strain vba3, active compounds read low 0.982 | locus YCR088W, strain abp1, active compounds read low 0.984 | locus YDL005C, strain med2, active compounds read low 0.963 | locus YDL035C, strain GPR1, active compounds read low 0.99 | locus YDL040C, strain nat1, active compounds read low 0.96 | locus YDL074C, strain BRE1, active compounds read low 1.01 | locus YDL101C, strain DUN1, active compounds read low 0.988 | locus YDL134C, strain PPH21, active compounds read low 0.952 | locus YDL185W, strain tfp1, active compounds read low 1.02 | locus YDL192W, strain arf1, active compounds read low 1 | locus YDR001C, strain nth1, active compounds read low 0.982 | locus YDR069C, strain doa4, active compounds read low 0.958 | locus YDR101C, strain arx1, active compounds read low 0.996 | locus YDR137W, strain rgp1, active compounds read low 0.959 | locus YDR150W, strain NUM1, active compounds read low 0.982 | locus YDR159W, strain sac3, active compounds read low 0.975 | locus YDR162C, strain NBP2, active compounds read low 0.957 | locus YDR195W, strain ref2 1.04 | locus YDR297W, strain sur2, active compounds read low 0.978 | locus YDR318W, strain mcm21, active compounds read low 0.992 | locus YDR334W, strain swr1, active compounds read low 0.973 | locus YDR335W, strain msn5, active compounds read low 0.984 | locus YDR388W, active compounds read low 0.998 | locus YDR392W, strain spt3, active compounds read low 0.781 | locus YDR502C, strain sam2, active compounds read low 0.992 | locus YEL003W, strain gim4, active compounds read low 0.992 | locus YEL037C, strain rad23, active compounds read low 0.978 | locus YEL061C, strain CIN8 (second series), active compounds read low 0.984 | locus YEL061C, strain CIN8, active compounds read low 0.993 | locus YER015W, strain faa2, active compounds read low 0.98 | locus YER016W, strain bim1, active compounds read low 0.977 | locus YER110C, active compounds read low 1.02 | locus YER111C, strain swi4, active compounds read low 0.972 | locus YER155C, strain BEM2 (second series), active compounds read low 0.952 | locus YER155C, strain BEM2, active compounds read low 0.981 | locus YER167W, strain BCK2, active compounds read low 0.993 | locus YFR010W, strain ubp6, active compounds read low 0.969 | locus YGL078C, strain dbp3, active compounds read low 1 | locus YGL086W, strain mad1, active compounds read low 1.01 | locus YGL167C, strain pmr1, active compounds read low 0.957 | locus YGL173C, strain kem1, active compounds read low 0.954 | locus YGL227W, strain vid30, active compounds read low 0.979 | locus YGL240W, strain doc1, active compounds read low 0.99 | locus YGL248W, strain PDE1, active compounds read low 0.99 | locus YGL253W, strain hxk2, active compounds read low 0.93 | locus YGR078C, strain PAC10, active compounds read low 0.977 | locus YGR135W, strain pre9, active compounds read low 1 | locus YGR252W, strain gcn5, active compounds read low 1.01 | locus YHR013C, strain ard1, active compounds read low 0.95 | locus YHR027C, strain rpn1, active compounds read low 0.995 | locus YHR030C, strain SLT2, active compounds read low 1 and 1.05 | locus YHR079C, strain IRE1 (second series), active compounds read low 0.987 | locus YHR079C, strain IRE1, active compounds read low 1.01 | locus YHR094C, strain hxt1, active compounds read low 0.992 | locus YHR129C, strain ARP1, active compounds read low 0.998 | locus YHR142W, strain chs7, active compounds read low 0.965 | locus YHR200W, strain rpn10, active compounds read low 1.01 | locus YIL066C, strain RNR3, active compounds read low 0.982 | locus YIL073C, strain SPO22, active compounds read low 0.996 | locus YIL125W, strain kgd1, active compounds read low 1 | locus YIR030C, strain dcg1, active compounds read low 0.987 | locus YJL092W, strain hpr5, active compounds read low 0.98 | locus YJL095W, strain BCK1 (second series), active compounds read low 0.973 | locus YJL095W, strain BCK1, active compounds read low 0.991 and 1.05 | locus YJL115W, strain asf1, active compounds read low 0.983 | locus YJL129C, strain trk1, active compounds read low 0.945 | locus YJL134W, strain LCB3, active compounds read low 1 | locus YJL154C, strain vps35, active compounds read low 0.98 | locus YJL164C, strain tpk1, active compounds read low 0.97 | locus YJL166W, strain qcr8, active compounds read low 0.961 | locus YJL168C, strain set2, active compounds read low 0.99 | locus YJL187C, strain SWE1 (second series), active compounds read low 0.991 | locus YJL187C, strain SWE1, active compounds read low 0.978 | locus YJR043C, strain POL32, active compounds read low 1.01 | locus YJR066W, strain TOR1, active compounds read low 1 | locus YJR075W, strain HOC1, active compounds read low 0.983 | locus YKL009W, strain mrt4, active compounds read low 0.993 | locus YKL068W, active compounds read low 0.984 | locus YKL085W, strain MDH1 (second series), active compounds read low 0.982 | locus YKL085W, strain MDH1, active compounds read low 0.982 | locus YKL160W, strain elf1, active compounds read low 0.98 | locus YKL190W, strain CNB1, active compounds read low 0.974 | locus YKR001C, strain vps1, active compounds read low 1.01 | locus YKR026C, strain gcn3, active compounds read low 0.971 | locus YKR091W, strain srl3, active compounds read low 0.974 | locus YLL001W, strain dnm1, active compounds read low 0.979 | locus YLL026W, active compounds read low 0.976 | locus YLL041C, strain sdh2, active compounds read low 0.987 | locus YLR027C, strain aat2, active compounds read low 0.97 | locus YLR039C, strain RIC1, active compounds read low 1.04 | locus YLR058C, strain SHM2, active compounds read low 0.995 | locus YLR102C, strain apc9, active compounds read low 1 | locus YLR113W, strain HOG1, active compounds read low 0.95 | locus YLR221C, strain rsa3, active compounds read low 0.943 | locus YLR258W, strain gsy2, active compounds read low 0.963 | locus YLR262C, strain YPT6 (second series), active compounds read low 0.965 | locus YLR262C, strain YPT6, active compounds read low 1 | locus YLR268W, strain sec22, active compounds read low 0.992 | locus YLR320W, strain mms22, active compounds read low 0.933 | locus YLR330W, strain CHS5, active compounds read low 0.997 | locus YLR342W, strain FKS1 (second series), active compounds read low 0.993 | locus YLR342W, strain FKS1, active compounds read low 0.948 | locus YLR357W, strain rsc2, active compounds read low 0.974 | locus YLR370C, strain arc18, active compounds read low 0.981 | locus YLR371W, strain rom2, active compounds read low 1.01 | locus YLR384C, strain iki3, active compounds read low 0.975 | locus YLR418C, strain cdc73, active compounds read low 0.995 | locus YML016C, strain PPZ1, active compounds read low 1 | locus YML032C, strain rad52, active compounds read low 1 | locus YML120C, strain ndi1, active compounds read low 0.982 | locus YML124C, strain tub3, active compounds read low 0.995 | locus YMR058W, strain fet3, active compounds read low 0.965 | locus YMR078C, strain ctf18, active compounds read low 1 | locus YMR125W, strain sto1, active compounds read low 0.985 | locus YMR129W, active compounds read low 0.975 | locus YMR205C, strain PFK2, active compounds read low 0.946 | locus YMR223W, strain ubp8, active compounds read low 1 | locus YMR231W, strain pep5, active compounds read low 0.946 | locus YMR263W, strain SAP30, active compounds read low 0.996 | locus YMR307W, strain GAS1, active compounds read low 0.92 | locus YNL067W, strain RPL9B, active compounds read low 0.981 | locus YNL071W, strain lat1, active compounds read low 0.949 | locus YNL153C, strain GIM3, active compounds read low 0.988 | locus YNL183C, strain NPR1, active compounds read low 0.99 | locus YNL209W, strain ssb2, active compounds read low 0.996 | locus YNL233W, strain BNI4, active compounds read low 0.991 | locus YNL248C, strain rpa49, active compounds read low 0.963 | locus YNL250W, strain rad50, active compounds read low 1.01 | locus YNL271C, strain bni1, active compounds read low 0.989 | locus YNL298W, strain CLA4, active compounds read low 1 | locus YNL307C, strain MCK1, active compounds read low 1 | locus YNL322C, strain KRE1 (second series), active compounds read low 0.979 | locus YNR049C, strain mso1, active compounds read low 0.97 | locus YNR052C, strain pop2, active compounds read low 0.996 | locus YOL012C, strain htz1 1.12 | locus YOL147C, strain pex11, active compounds read low 0.988 | locus YOR001W, strain rrp6, active compounds read low 0.956 | locus YOR061W, strain CKA2, active compounds read low 0.995 | locus YOR069W, strain VPS5, active compounds read low 1 | locus YOR070C, strain gyp1, active compounds read low 1 | locus YOR080W, strain dia2, active compounds read low 0.978 | locus YOR083W, strain WHI5, active compounds read low 0.971 | locus YOR106W, strain vam3, active compounds read low 0.963 | locus YOR136W, strain idh2, active compounds read low 1 | locus YOR144C, strain elg1, active compounds read low 0.996 | locus YOR184W, strain ser1, active compounds read low 0.969 | locus YOR231W, strain MKK1, active compounds read low 1.01 | locus YOR265W, strain rbl2, active compounds read low 0.975 | locus YOR270C, strain vph1, active compounds read low 0.88 | locus YOR290C, strain snf2, active compounds read low 0.974 | locus YOR316C, strain cot1, active compounds read low 1.01 | locus YPL051W, strain arl3, active compounds read low 1 | locus YPL078C, strain atp4, active compounds read low 0.972 | locus YPL106C, strain sse1, active compounds read low 0.982 | locus YPL240C, strain hsp82, active compounds read low 0.971 | locus YPL256C, strain CLN2, active compounds read low 1.04 | locus YPR119W, strain clb2, active compounds read low 0.995 | locus YPR141C, strain kar3, active compounds read low 1.01 | locus YPR163C, strain tif3, active compounds read low 1.01 | locus YPR167C, strain met16, active compounds read low 0.994 | strain wtn01, active compounds read low 1.01
